Whole data set: some 33,000 sequences, median “E-score (-0.5 to 0.5)” near -0.021, cut for the highest 2% near 0.32. This excerpt belongs to a sample that is enriched for the highest values.

The target in the assay is T1, Zap1 (UniProt P47043).
T1 sequence: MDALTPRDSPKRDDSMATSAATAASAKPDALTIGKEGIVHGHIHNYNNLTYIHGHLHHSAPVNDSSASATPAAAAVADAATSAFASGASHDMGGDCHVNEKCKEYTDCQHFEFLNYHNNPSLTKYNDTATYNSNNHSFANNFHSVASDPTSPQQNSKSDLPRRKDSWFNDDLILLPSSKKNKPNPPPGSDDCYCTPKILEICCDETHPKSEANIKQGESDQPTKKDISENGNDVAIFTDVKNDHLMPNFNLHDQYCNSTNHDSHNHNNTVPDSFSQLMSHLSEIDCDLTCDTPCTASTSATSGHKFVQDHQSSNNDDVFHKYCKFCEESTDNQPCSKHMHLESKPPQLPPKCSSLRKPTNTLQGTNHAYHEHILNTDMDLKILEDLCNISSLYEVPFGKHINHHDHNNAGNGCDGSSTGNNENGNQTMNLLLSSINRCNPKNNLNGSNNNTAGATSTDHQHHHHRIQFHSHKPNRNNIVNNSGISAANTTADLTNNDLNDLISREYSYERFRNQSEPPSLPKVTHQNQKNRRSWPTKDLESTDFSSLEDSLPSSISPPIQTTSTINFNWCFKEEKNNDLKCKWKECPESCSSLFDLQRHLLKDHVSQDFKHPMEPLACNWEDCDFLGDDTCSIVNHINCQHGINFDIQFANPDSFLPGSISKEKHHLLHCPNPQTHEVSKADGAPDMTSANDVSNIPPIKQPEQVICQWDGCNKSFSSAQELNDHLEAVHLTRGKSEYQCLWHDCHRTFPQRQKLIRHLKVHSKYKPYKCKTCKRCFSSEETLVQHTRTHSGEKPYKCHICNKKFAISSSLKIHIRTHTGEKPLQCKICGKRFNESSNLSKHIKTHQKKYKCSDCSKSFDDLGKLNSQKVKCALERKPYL
Nature of the assay: PBM E-score (8-mer binding enrichment) (E-score (-0.5 to 0.5)); higher = stronger / more preferred TF binding. The settings on record: protein concentration: 200 nM; construct: GST-full length. In a few lines: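 Universal all-10-mer Agilent arrays, double-stranded by primer extension on fresh or once-stripped slides, were probed with about 100-200 nM GST-tagged yeast transcription factors made by PURExpress. Fluorescent anti-GST detected bound protein, and masliner normalised the scans. E-scores from the Universal PBM Analysis Suite were given to each ungapped eight-base word pooled with its reverse complement.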
In the case of CGGTCACA, the “PBM E-score” value is 0.163.

For CTTGCTAC, the “PBM E-score” value was 0.0655.

In the case of CGTACCTA, the “PBM E-score” value was -0.117.

CCCCTACC: the “PBM E-score” value came to 0.0857.

With CGATAACG, the “PBM E-score” value was -0.174.

In the case of GAATGGTA, the “PBM E-score” value is 0.202.

For AACCTGAT, the “PBM E-score” value came out at 0.177.

CCAGCACA: the “PBM E-score” value worked out at -0.00996.

Regarding AAAGGTAC, the “PBM E-score” value stood at 0.426.

As to ACCCTGGG, the “PBM E-score” value is 0.376.

Take GGTTACGA: the “PBM E-score” value worked out at 0.465.

For CAATGTTC, the “PBM E-score” value is -0.213.

For CGGGCTCA, the “PBM E-score” value turned out to be -0.323.

In the case of GGTACTCA, the “PBM E-score” value worked out at 0.329.

With GACAACTC, the “PBM E-score” value worked out at -0.0129.

Regarding ATAGCGAT, the “PBM E-score” value worked out at 0.0306.

CGGTTAGC: the “PBM E-score” value was 0.151.

Turning to ATACCTTA, the “PBM E-score” value is 0.184.

Consider ACCCTTAG, for which the “PBM E-score” value turned out to be 0.432.

In the case of GTGTTGAA, the “PBM E-score” value is -0.0764.

On to TACAACCA, for which the “PBM E-score” value came to 0.319.

With GAACAAGC, the “PBM E-score” value is -0.175.

For the sequence CGGTCTAC, the “PBM E-score” value was determined as -0.149.

As to GCCTACTA, the “PBM E-score” value is -0.0183.

ACACTTGG: the “PBM E-score” value stood at 0.0219.

Consider CCAGAACA, for which the “PBM E-score” value is -0.00016.

AAAGTAGT: the “PBM E-score” value is 0.0501.

For CCCTACAA, the “PBM E-score” value was determined as 0.33.

Turning to CCGGTGTC, the “PBM E-score” value was 0.0219.

Consider AGCCCAAC, for which the “PBM E-score” value was found to be -0.0986.

With AACATGCG, the “PBM E-score” value is -0.0232.

Take ACCCTTTG: the “PBM E-score” value was found to be 0.345.

Consider CCCCTTGC, for which the “PBM E-score” value was -0.0145.

Consider CCATACCC, for which the “PBM E-score” value came to 0.29.

On to GAGCAACC, for which the “PBM E-score” value was 0.0661.

With ATCCTCTA, the “PBM E-score” value is -0.118.

Turning to TAGTGCCA, the “PBM E-score” value was -0.18.

As to ATTAACTC, the “PBM E-score” value was found to be 0.0519.

Take CACCTTGA: the “PBM E-score” value is 0.179.

On to AAAGCAGG, for which the “PBM E-score” value was found to be -0.075.

Turning to AAGTTACG, the “PBM E-score” value is 0.17.

In the case of ATCGACCG, the “PBM E-score” value was -0.132.

With ACAACCTC, the “PBM E-score” value is 0.31.

As for CCCACCCA, the “PBM E-score” value came out at 0.323.

With ACTGCACT, the “PBM E-score” value came to -0.149.

With CCACCTGA, the “PBM E-score” value is 0.0282.

For the sequence AGACTTAG, the “PBM E-score” value is -0.306.

Turning to GGAACCAC, the “PBM E-score” value was 0.0961.

Take ATGAGCGG: the “PBM E-score” value came to -0.167.

For AACCTTAG, the “PBM E-score” value was determined as 0.324.

As for GTACCGCA, the “PBM E-score” value amounted to 0.383.

GTCGAGCA: the “PBM E-score” value stood at -0.236.

Consider AATAACAA, for which the “PBM E-score” value was 0.0521.

In the case of ATGGTACC, the “PBM E-score” value came to 0.392.

Consider AAAAGGGT, for which the “PBM E-score” value came out at 0.386.

Consider AGGTACTC, for which the “PBM E-score” value worked out at 0.261.

Take GAATGACA: the “PBM E-score” value amounted to -0.0394.

Take AGCATCTA: the “PBM E-score” value was -0.248.

Regarding CAGGTTGC, the “PBM E-score” value was 0.0972.

Consider ACCACAAG, for which the “PBM E-score” value stood at 0.259.

Regarding GTGGGTAA, the “PBM E-score” value is 0.0319.

CAGCTGTA: the “PBM E-score” value came to -0.203.

AAGTACCA: the “PBM E-score” value is 0.211.

As for AAGGTAGC, the “PBM E-score” value amounted to 0.307.

For the sequence ACCTTAAT, the “PBM E-score” value turned out to be 0.302.

For TCCAAGAA, the “PBM E-score” value is -0.0864.

Turning to TAACCGGA, the “PBM E-score” value was determined as 0.364.

Turning to CAGGTTAG, the “PBM E-score” value was found to be 0.212.

In the case of GCCCAACC, the “PBM E-score” value amounted to -0.0373.

With GGATACCA, the “PBM E-score” value was 0.17.

On to AGTGTCGA, for which the “PBM E-score” value is 0.127.

Consider AAGTTGCT, for which the “PBM E-score” value stood at -0.0577.

As to AAGGTTTC, the “PBM E-score” value is 0.206.

For the sequence ACAACCGA, the “PBM E-score” value worked out at 0.234.

In the case of ACACTTCT, the “PBM E-score” value is -0.0698.

For the sequence GTACTGAC, the “PBM E-score” value came to 0.0986.

For CCGGGTCA, the “PBM E-score” value turned out to be 0.316.

Regarding GAACCCAA, the “PBM E-score” value was 0.152.

On to CGCAACCC, for which the “PBM E-score” value is 0.379.

As to CCATCCAG, the “PBM E-score” value is -0.155.

In the case of GCCCTGCA, the “PBM E-score” value was -0.195.

Regarding AAGGTCGA, the “PBM E-score” value was 0.176.

On to ATACACGC, for which the “PBM E-score” value was -0.091.

GAGGTTCA: the “PBM E-score” value was 0.254.

In the case of ATTATACG, the “PBM E-score” value worked out at 0.0915.

For AAACGGAA, the “PBM E-score” value was 0.127.

Source of the values: the supplement of paper PMC3334620.
